Assay results published in PubChem BioAssay (Tox21).
Results filed as inconclusive are left out. Entries that show only a call come without a potency. Calls of active or inactive are those of the source. Calls come from the whole dose curve; as a rule, active = well fitted cell-killing curve with a large enough effect in the repeat runs; inconclusive = weak or mixed curves, or effect the other way; inactive = no such curve, though single readings can be large or run the other way.

Assay: qHTS assay to identify small molecule antagonists of the progesterone receptor (PR) signaling pathway - cell viability counter screen (AID 1346798); note: nearly all actives have a fitted effect of over 50% in size
Conditions: PR-UAS-bla HEK293T viability, CellTiter-Glo luminescence, 16 h; series mostly up to 92.4 µM
Description: National Center for Advancing Translational Sciences [NCATS]
NIH Chemical Genomics Center [NCGC]
U.S. Environmental Protection Agency [EPA]
National Institutes of Environmental Health Sciences [NIEHS]
National Toxicology Program [NTP]
U.S. Food and Drug Administration [FDA]
Progesterone receptor (PR), a nuclear hormone receptor, plays an important role in development, metabolic homeostasis and reproduction. It is activated by the steroid hormone progesterone. Endocrine disrupting chemicals (EDCs) and their interactions with steroid hormone receptors like PR causes disruption of normal endocrine function. To identify the compounds that inhibit PR signaling, a PR-UAS-bla GripTite cell line i.e. PR-UAS-bla HEK293T (Invitrogen, Carlsbad, CA, USA) containing a beta-lactamase reporter gene under the control of an UAS response element was used to screen Tox21 10K compound library. The cytotoxicity of the Tox21 compound library against the PR-bla cell line was tested in parallel by measuring the cell viability using CellTiter-Glo assay in the same wells.
Tox21 Assay Protocol Summary:
PR-UAS-bla HEK293T cells were dispensed at 3,000 cells/4 uL of assay medium containing 2% charcoal stripped FBS per well into black wall/clear-bottom 1536-well plates using a Multidrop Combi (ThermoFisher Scientific, Waltham, MA) dispenser. After the assay plates were incubated at a 37C and 5% CO2 for 4 hr, 23 nL of compounds dissolved in DMSO, positive controls or DMSO only was transferred to the assay plate by a Pintool station (Kalypsys, San Diego, CA), followed by addition of 1 uL of R5020 in assay medium using a Flying Reagent Dispenser (FRD, Aurora Discovery, San Diego, CA). The plates were incubated at 37C and 5% CO2 for 16 hr. Then 1 uL of LiveBLAzer B/G FRET substrate was added using a Flying Reagent Dispenser, the plates were incubated at room temperature for 2 hours, and fluorescence intensity was measured by an Envision plate reader (PerkinElmer, Shelton, CT). For cell viability readout that measures cytotoxicity, 4 uL/well of CellTiter-Glo reagent was added into the assay plates using a FRD. After 30 min incubation at room temperature, the luminescence intensity in the plates was measured using a ViewLux (PerkinElmer) plate reader.
Potency is the fitted concentration of half-maximal effect.

| Compound | Potency | activity change, negative = cytotoxicity |
| --- | --- | --- |
| CCCCCCCCN(C)C | inactive | – |
| O=[N+]([O-])c1cc[n+]([O-])cc1 | inactive | – |
| CC(C)c1ccc2c(C(C)C)cc(C(C)C)c(S(=O)(=O)O)c2c1 | inactive | – |
| Cc1cc(CC(=O)O)c(C)n1-c1ccc(Cl)cc1 | inactive | – |
| CC(=O)SCc1ccco1 | inactive | – |
| CC(=O)O[C@H]1C[C@@H]2CC[C@@H]3[C@H](CC[C@@]4(C)[C@H]3C[C@H]([N+]3(C)CCCCC3)[C@@H]4OC(C)=O)[C@@]2(C)C[C@@H]1N1CCCCC1 | inactive | – |
| CC1CCc2cc(F)cc3c(=O)c(C(=O)O)cn1c23 (stereo not given) | inactive | – |
| CCCCOc1cc(C(=O)OCCN(CC)CC)ccc1N | inactive | – |
| O=C(NN1CCCC1)NS(=O)(=O)c1ccc(Cl)cc1 | inactive | – |
| CCN(CC)CCOc1ccc2c(c1)C(=O)c1cc(OCCN(CC)CC)ccc1-2 | 13.3 µM (active) | – |
| NCc1ccccc1 | inactive | – |
| CC(C)(C)C1CCCCC1O (stereo not given) | inactive | – |
| C1CCC2OC2C1 (stereo not given) | inactive | – |
| CC(C)CC=O | inactive | – |
| O=[N+]([O-])c1cccc(Cl)c1Cl | inactive | – |
| COCCO | inactive | – |
| N[C@H]1C(O)O[C@H](CO)[C@H](O)[C@@H]1O (stereo not given in full) | inactive | – |
| N#Cc1c(F)cccc1F | inactive | – |
| CC(C)(C)c1ccc(OCC2CO2)cc1 (stereo not given) | inactive | – |
| CN1CCN(C2=Nc3ccccc3Sc3ccc(Cl)cc32)CC1 | inactive | – |

| Compound | Potency | activity change, negative = cytotoxicity |
| --- | --- | --- |
| CC[C@]12CCCN3CCc4c(n(c5ccccc45)C(=O)C1)[C@@H]32 | inactive | – |
| CC(=O)N(CC(=O)N(C)C)c1ccccc1 | inactive | – |
| C=C(C)C(=O)OCCN(C)C | inactive | – |
| CC1=CCC(C(C)C)C=C1 (stereo not given) | inactive | – |
| CCCCCCCCCCCCCCCCCBr | – | -0.341% [at 18.9 µM] (inactive) |
| CCN(CC)C(C)=O | inactive | – |
| O=C(c1ccccc1)c1ccc2n1CCC2C(=O)O (stereo not given) | inactive | – |
| CCCCC(CC)(CO)CO | inactive | – |
| CC(=O)OCCc1ccccc1 | inactive | – |
| CC(=O)c1ccc2c(c1)[C@H](NC(=O)c1ccc(F)cc1)[C@@H](O)C(C)(C)O2 | inactive | – |
| O=C(O)Cn1c(C(=O)Nc2nc(-c3ccccc3Cl)cs2)cc2ccccc21 | inactive | – |
| CCOc1ccc(NC(=O)CC(C)=O)cc1 | inactive | – |
| Cc1cccc(Oc2ccccc2)c1 | 21.1 µM (active) | – |
| CCCCC(CC)COCCCN (stereo not given) | inactive | – |
| O=C(O)/C=C/c1cnc[nH]1 | inactive | – |
| C[Si](C)O[Si](C)(C)O[Si](C)(C)O[Si](C)C | inactive | – |
| CCOc1cc(OCC)c(C(=O)CCC(=O)O)cc1OCC | inactive | – |
| CCCCCc1ccc(N)cc1 | inactive | – |
| CC[C@H](C)[C@H](N)C(=O)O | inactive | – |
| CCOC(=S)SSC(=S)OCC | inactive | – |
